Shown are actives, neighbours in structure and some others; about 10% of the full set was active somewhere.
G9a block: qHTS Assay for Inhibitors of Histone Lysine Methyltransferase G9a; Histone-lysine N-methyltransferase EHMT2 (Homo sapiens), Q96KQ7; G9a H3K9 monomethylation, AlphaScreen, 2 h; Potency, µM (series often up to 102 µM), without a hit: at the highest dose activity, negative = inhibition, hits mostly inhibitors; 8.8% of 350,000 active; note: potency is the fitted concentration of half-maximal effect; % is set by controls: 0 for no effect and ±100 for the full control effect; nearly all actives have a fitted effect of over 75% in size
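AlphaScreen detection with an anti-monomethyl H3K9 antibody quantified product after a 2 h room-temperature reaction containing 500 nM biotinylated H3K9 peptide, 20 µM SAM and 20 nM enzyme, which had been preincubated 15 min with compound.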
Six1-Eya2 blk: qHTS Assay for Inhibitors of the Six1/Eya2 Interaction; Homeobox protein SIX1 (Homo sapiens) + Protein phosphatase EYA2 (Homo sapiens), …; AlphaScreen GST-Six1/His-Eya2 binding, biochemical; stronger effect = lower value; activity change, % (test concentration not listed); 0.56% of 360,000 active; AID 651725, 2012; in the data active = activity change below about -65%; inconclusive = mostly about -30% to -63%; note: % is set by controls: 0 for no effect and ±100 for the full control effect
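Compounds are tested against tagged Six1 and Eya2 proteins bridged by glutathione donor and nickel acceptor beads; after a one-hour incubation at 37 °C without light, AlphaScreen emission is recorded.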
JMJD2A Tudor: qHTS Assay for Inhibitors of JMJD2A-Tudor Domain; 4.4% of 390,000 active; Potency, µM (top dose mostly 114 µM), for the others: at the top dose activity change, negative = inhibition, usual class: inhibitors; Lysine-specific demethylase 4A (Homo sapiens), O75164; AlphaScreen JMJD2A-Tudor / H3K4me3 peptide binding; note: potency is the fitted concentration of half-maximal effect; % is set by controls: 0 for no effect and ±100 for the full control effect; nearly all actives have a fitted effect of over 50% in size
CtBP-E1A blk: qHTS Assay for Inhibitors of the CtBP/E1A Interaction. AlphaScreen GST-E1A/His-CtBP binding, 1536-well; stronger effect = lower value. activity change, % (concentration not given with the values). CtBP / adenovirus E1A interaction (AlphaScreen). 0.49% of 340,000 active. AID 651724, 2012; in the data active = activity change below about -65%; inconclusive = mostly about -30% to -63%; note: % is set by controls: 0 for no effect and ±100 for the full control effect
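Homogeneous bead-based format: GST-tagged E1A captured on glutathione donor beads, His-tagged CtBP on nickel acceptor beads; compounds precede bead addition by 2 h at 37 °C.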
BAZ2B block: qHTS Assay for Inhibitors of BAZ2B | 4.4% of 360,000 active | AID 504333, 2011 | AlphaScreen BAZ2B-H3K14Ac peptide displacement | Potency, µM (doses to about 114 µM), for the others: at the highest dose activity change, negative = inhibition, hits mostly inhibitors | Bromodomain adjacent to zinc finger domain protein 2B (Homo sapiens), Q9UIF8; note: potency is the fitted concentration of half-maximal effect; % is set by controls: 0 for no effect and ±100 for the full control effect; nearly all actives have a fitted effect of over 60% in size
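Compounds, titrated to a top concentration of 110 uM, were incubated 30 min at room temperature with preformed BAZ2B/acetyl-K14 H3 peptide complex (50 nM each). Proximity signal was measured by AlphaScreen after 20 min with beads.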
HP1b binding inh: HTS for Inhibitors of HP1-beta Chromodomain Interactions with Methylated Histone Tails; Chromobox protein homolog 1 (Homo sapiens), P83916; AlphaScreen HP1-beta / biotin-H3K9me3 peptide binding; Potency, µM (series often up to 114 µM), for inactives: at the top dose activity change, negative = inhibition, usual class: inhibitors; 0.56% of 390,000 active; note: potency is the fitted concentration of half-maximal effect; nearly all actives have a fitted effect of over 70% in size
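Compound inhibition of the preformed complex between 50 nM HP1-beta and 50 nM biotinylated H3K9me3 peptide was read by AlphaScreen. Buffer was PBS pH 7.4 with 0.01% Tween-20. Incubations ran 30 min at room temperature, with 10 ug/mL donor/acceptor beads.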
Numbers without * were called inactive; ? = inconclusive; . = no result given; ! = not confirmed by another sample; [ ] = dose if it differs, or a comment. Unless noted, calls come from the whole dose curve; as a rule, active = well fitted inhibition curve with a large enough effect; inconclusive = small, poorly fitted or top-dose-only effect; inactive = no such curve, though single readings can be large or run the other way.

SMILES	G9a block	Six1-Eya2 blk	JMJD2A Tudor	CtBP-E1A blk	BAZ2B block	HP1b binding inh
Cc1cc(=O)n2c3c(sc2n1)C(=O)N(Cc1ccccc1)C3=O	6.3µM*	.	.	.	-2%	.
Cc1csc(NC(=O)CSc2nnc(Cc3cccn3C)n2CCc2ccccc2)n1	45µM*	-19	35µM*	-12	?	?
Fc1cccc(CNC2CCN(CCc3ccccc3)CC2)c1	2%	2	-19%	-4	-28%	35%
Cc1cccc(-c2nc(CNC(=O)c3ccco3)cs2)c1	50µM*	-8	-9%	-8	-14%	37%
NS(=O)(=O)c1ccc(NS(=O)(=O)c2ccc(C3CNC(=O)C3)cc2)cc1 (stereo not drawn)	-35%	4	50µM*	-4	-2%	8%
CCCCc1nnc(SCc2cc(=O)c3cc(C(=O)OCC)ccc3[nH]2)n1C	10%[59 µM]	.	-9%	.	4%	20%[57 µM]
O=C(/C=C/c1ccccc1)N/C(=C/c1ccccc1)C(=O)Nc1ccc(C(=O)O)cc1	2%	-4	50µM*	0	-6%	8%
COc1ccc(N=Nc2ccc(O)c3ncccc23)cc1	-7%[59 µM]	-86*	22µM*	.	6.3µM*	-19%
CN(C)c1ccc(NC(=S)NC(=O)/C=C/c2ccc(Cl)cc2)cc1	-29%[12.7 µM]	?	14%[11.4 µM]	-21	-9%	?
CC(=O)c1ccc(-n2nnnc2SCC(=O)NC2CCCCC2)cc1	35µM*	1	-8%	3	-3%	-13%
CCOc1ccc(NC(=O)CN2CCN(c3ccc(Cl)cc3)CC2)cc1	-3%[12.7 µM]	.	-4%	.	-14%	22%
Cc1nnc(NC(=O)CCN2C(=O)/C(=C\c3ccccc3)SC2=S)s1	79µM*	-2	-4%	-3	2%	52%
Oc1ccc(/C=N/n2c(COc3ccccc3)n[nH]c2=S)c(O)c1	1.8µM*	-3	-22%	-13	-13%	-13%
COc1cc(NC(=O)c2c(C)oc3c2C2=NCCN2C=N3)cc(OC)c1OC	5%[59 µM]	.	-32%	.	-28%	?
Cc1cc(O)c(C(c2ccccc2Cl)N2CCN(c3ccccc3)CC2)c(=O)n1Cc1ccco1 (stereo not drawn)	?	.	?	.	-26%	22%[57 µM]
Cc1c(C)n(C)c2ccc(C(=O)NCc3cccs3)cc12	50µM*	-20	?	-17	?	-7%
CC(=O)Nc1ccc(N2CCOCC2)c(Cl)c1	1%	1	-13%	2	-16%	24%
O=Cc1cn(CC(=O)N2CCCCC2)c2ccccc12	19%[59 µM]	0	4%[57.1 µM]	-1	7%	52%
Cc1nc(N2CCN(c3ccccc3O)CC2)c2c(-c3ccccc3)csc2n1	?	-10	?	-6	40µM*	?
COc1cccc(Nc2ncc3nc(-c4ccccc4)c(=O)n(C)c3n2)c1	-4%[0.501 µM]	.	.	.	.	.
COc1ccc(N2CCN(c3nc(NCCc4ccc(OC)c(OC)c4)nc(OC)n3)CC2)cc1	11µM*	?	25µM*	?	40µM*	?
COc1ccc(N2CC(C(=O)Nc3nnc(C4CCCCC4)s3)CC2=O)cc1 (stereo not drawn)	-7%	6	22µM*	14	-11%	-4%
Cc1c(C#N)c(O)[nH]c(=O)c1N=Nc1ccc(Cl)c(C(=O)O)c1	14%[2.33 µM]	1	3%	-1	1%	29%
O=C(O)C1=C(Nc2ccccc2)OCC1=O	40µM*	9	?	-6	-1%	24%
CCOC(=O)c1c(NC(=O)/C=C/c2ccc(C)o2)sc(C)c1C	8.9µM*	15	-12%	13	-2%	?
SMILES	G9a block	Six1-Eya2 blk	JMJD2A Tudor	CtBP-E1A blk	BAZ2B block	HP1b binding inh
COC(=O)c1ccc(CSc2nc3scc(-c4cccs4)c3c(=O)[nH]2)o1	?	-11	45µM*	-2	.	4%
CCCCC(=O)NC(=S)Nc1cc(C(=O)O)ccc1OC	1%	4	-5%	4	-23%	30%
O=C1Nc2ccccc2/C1=C/c1ccc([N+](=O)[O-])cc1	-4%	2	-1%	5	-11%	31%
CCOC(=O)c1cc2occc2n1Cc1c(F)cccc1Cl	?	-2	-10%	6	50µM*	4%
CCCN(CCC)CC(C)(C)NS(=O)(=O)c1ccc(Cl)cc1	?	13	2.5µM*	5	?	?
COc1ccc(C(=O)CCN2CCN(c3ccccc3OC)CC2)cc1	50µM*	-3	-23%	0	?	26%
CCOC(=O)c1cc2nc(-c3ccccc3)cc(C)n2n1	45µM*	0	17%	-2	8%	57%
COc1cccc(-c2noc(Cn3nc(C(=O)O)c4ccccc4c3=O)n2)c1	-6%	-16	-11%	1	-12%	8%
C/C(=N\NC(=O)CCC(=O)NCc1ccccc1)c1ccco1	8%	6	12%	2	-15%	47%
COCc1cc(C)nc(N/N=C/c2ccc(-c3ccc(Cl)cc3[N+](=O)[O-])o2)c1C#N	40µM*	-11	-34%	0	?	-5%
CCc1c(C)sc(NC(=O)c2cc3nc(-c4ccc(OC)cc4)cc(C(F)(F)F)n3n2)c1C(=O)OC	?	.	-14%	.	2%	34%
CCOC(=O)c1ccccc1NC(=O)N(Cc1ccco1)C1CCN(C(C)=O)CC1	-6%[59 µM]	.	-22%	.	-16%	28%
N#Cc1ccc(C(=O)NC2CCCc3ccccc32)cc1 (stereo not drawn)	50µM*	3	7%	0	4%	48%
O=C(Nc1sc2c(c1C(=O)Nc1ccccc1Cl)CCCC2)c1ccccc1F	?	.	14%	.	13%	30%
CC(=O)N1CCC2(CC1)C/C(=N\NC(=S)Nc1ccc(C)cc1)c1cc(O)ccc1O2	40µM*	-15	?	-13	?	-23%
CC(C)CC(=O)NC(=S)NNC(=O)c1ccc([N+](=O)[O-])cc1	20µM*	-11	?	-15	3%	-3%
CCCCOc1ccc(C2=CSC3=NCCN23)cc1[N+](=O)[O-]	?	-13	?	-3	-26%	-11%
CN=c1nc(-c2ccccc2)n(-c2ccccc2)s1	1.1µM*!	-4	22µM*	1	8.9µM*	7.1µM*
CC1CCN(C(=O)c2ccc3c(c2)N(Cc2ccccc2F)C(=O)c2ccccc2S3(=O)=O)CC1	-7%[59 µM]	.	-21%	.	-38%	18%

High-throughput results as filed in PubChem.
